From PubChem
This is a sample that favours compounds with a hit; in the whole collection about 9.6% have one here.
DAT uptake mod – changed hDAT dopamine uptake under cocaine IC80, either direction, primary screen, cocaine antagonist project, cell-based, LLC-PK1 hDAT, [14C]-dopamine uptake, MLSMR; LLC-PK1 hDAT cells, [14C]-dopamine uptake with cocaine IC80; actives deviate in either direction; B-score at 10 µM; 110,000 tested, 1.3% active;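 active = Z score or B-score, a plate-position-corrected score, falls beyond the plate's 99.7% confidence bounds, in either direction; inactive = both scores lie inside the 99.7% bounds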;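 note: scored against the spread of the other compound wells on the same plate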
PostGolgi yeast – phenotypic screen on post-Golgi transport, primary screen; post-Golgi transport phenotypic cell assay; inhibition, % at 10 µM; 98,000 tested, 0.9% active;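 note: yeast cells grown in 1536-well plates; yeast grown about 18 h at 30C before absorbance read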
PostGolgi ctrl – growth inhibition of yeast control strain, primary screen, counter-screen for post-Golgi transport modulator project. efflux-deficient yeast background strain, growth absorbance A615, 16 h. inhibition, % at 10 µM. 98,000 tested, 5% active
PLAP activator – PLAP enzyme activators, biochemical, luminescence, HTS | purified PLAP enzyme, luminescent substrate read-out; hits give high values | 96,000 tested, 1.2% active | Alkaline phosphatase, placental type (Homo sapiens), P05187 | activation fold at 20 µM; in the data active = activation fold above about 2
Target sequence (P05187 whole entry, looked up): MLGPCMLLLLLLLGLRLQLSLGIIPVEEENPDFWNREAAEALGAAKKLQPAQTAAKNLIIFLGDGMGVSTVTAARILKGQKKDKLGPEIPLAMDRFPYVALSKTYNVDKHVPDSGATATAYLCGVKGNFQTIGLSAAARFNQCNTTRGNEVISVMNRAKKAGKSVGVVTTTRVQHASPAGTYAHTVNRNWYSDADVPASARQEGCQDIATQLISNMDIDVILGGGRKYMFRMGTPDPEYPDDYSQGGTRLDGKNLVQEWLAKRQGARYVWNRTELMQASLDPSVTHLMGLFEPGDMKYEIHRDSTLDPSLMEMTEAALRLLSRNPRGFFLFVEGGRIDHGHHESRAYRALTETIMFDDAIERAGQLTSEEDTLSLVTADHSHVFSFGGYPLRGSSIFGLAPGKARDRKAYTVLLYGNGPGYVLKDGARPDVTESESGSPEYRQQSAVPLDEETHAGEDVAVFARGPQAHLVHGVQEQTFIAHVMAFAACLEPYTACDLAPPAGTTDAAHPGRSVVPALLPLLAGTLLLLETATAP
Cav32 inh – Cav3.2 calcium influx blockers – cell-based, Fluo-4 calcium fluorescence, FDSS, MLSMR library, primary screen. Voltage-dependent T-type calcium channel subunit alpha-1H (Homo sapiens), O95180. Cav3.2-expressing cells; hits give low values. B-score at 10 µM. 100,000 tested, 4% active. AID 449739, 2010;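 active = single-dose well whose peak fluorescence ratio is a statistical outlier from its plate by either plate-standardised score or position-corrected B-score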
An asterisk follows results filed as active; · = no result shown. Cut-off read from the data, not from the text of the source, unless noted: active = inhibition above about 30%; inactive = the rest.

SMILES | DAT uptake mod | PostGolgi yeast | PostGolgi ctrl | PLAP activator | Cav32 inh
CC(=O)n1c2c(c3ccccc31)OC(N)=C(C#N)C2c1ccc(C(C)C)cc1 (stereo not given) | 0.72 | 18 | 34* | 1 | 0.0093
CC(C)C(NC(=O)c1cccs1)c1nnc(SCC(=O)Nc2nccs2)n1C (stereo not given) | 0.23 | 7 | -1 | 0.9 | 0.33
O=C(COc1ccc(Cl)cc1Cl)N1CCCCCC1 | 0.15 | 1 | 7 | 0.9 | -0.85
O=C(NCc1ccc(Cl)cc1)c1cnccn1 | -2.8* | 2 | 11 | 1.2 | -0.42
O=C(NNC(=O)c1cc(O)c(O)c(O)c1)NC1CCCCC1 | -0.036 | -4 | 8 | 1.5 | 0.46
CN1CCc2nc(SCCOc3ccccc3)c(C#N)cc2C1 | 1.2 | -1 | 6 | 1.1 | -2.3
c1ccc(C(c2ccccc2)N2CCN(Cc3nnnn3C3CCCC3)CC2)cc1 | 1.3 | 1 | 22 | 1.6 | ·
O=C(c1cc(-c2ccccc2)nc2ccccc12)N1N=C(C(F)F)CC1(O)C(F)F (stereo not given) | 2.9* | 10 | 4 | 1.7 | -0.61
Cc1ccc(O)c(NC(=O)c2cc3nc4c(c(C(F)(F)F)n3n2)CCc2ccccc2-4)c1 | -0.039 | 2 | 35* | 1 | 0.12
CC(O)[C@H]1CN=C(N)N1CCCCC1CCCCC1 (stereo not given in full) | -4.7* | · | · | · | 2.1
CCOC(=O)C1CCN(C(c2cc3c(C)ccc(C)c3[nH]c2=O)c2nnnn2C2CCCCC2)CC1 (stereo not given) | -0.14 | 5 | 30* | 1.4 | 0.9
COC(=O)c1ccc2c(=O)n(CC3CCCO3)c(SCC(=O)Nc3ccccc3OC)nc2c1 (stereo not given) | -2 | -9 | 33* | 1 | 0.11
COC(=O)Nc1ccc2c(c1)OCO2 | 0.28 | · | · | · | -0.4
CCOc1ccc(-c2nc(N)ncc2Oc2ccccc2Br)c(O)c1 | -0.0075 | 3 | 55* | 0.9 | 0.04
O=C(c1ccco1)N1CCN(C(=O)c2cc(-c3ccccn3)nc3ccc(Cl)cc23)CC1 | -0.78 | 12 | 14 | 1.5 | 0.66
Cc1ccc(OCC(O)CNS(=O)(=O)c2ccccc2C(=O)N2CCCCC2)cc1 (stereo not given) | -0.092 | 7 | 7 | 1.4 | -1.4
O=C1CN(C(=O)c2ccco2)C(c2ccccc2)c2cc(Cl)ccc2N1 (stereo not given) | 0.98 | 6 | 5 | 1.5 | -0.39
NCCCC[C@H]1CN=C(N)N1CCCCC1CCCCC1 | -1.3 | · | · | · | 0.19
Oc1ccccc1-c1cc(-c2ccc3c(c2)OCCO3)n[nH]1 | · | 2 | 4 | 1.9 | ·
O=C(c1ccc(COc2ccc3c(c2)CCC3)o1)N1CCN(c2ccccc2)CC1 | 0.97 | · | · | · | -3.2
O=S1(=O)C=C(Sc2nc3cc(Cl)ccc3o2)c2ccccc21 | -1 | 14 | 39* | 1 | 1
CCOC(=O)c1ccc(NC(=O)Cn2cc3c(n2)CCC(C)C3)cc1 (stereo not given) | 1.6 | 1 | 1 | 0.9 | -0.35
Cc1ccc(CNC(=O)CSCC(=O)O)cc1 | -0.11 | 4 | 41* | 0.9 | -0.82
COc1cccc(C(=O)/C=C/Nc2cc(C)ccc2O)c1 | -0.76 | 10 | 9 | 2.9* | -1
Cc1ccc2[nH]c3c(c2c1)CCCC3=O | 0.087 | 15 | 4 | 1 | 0.13
SMILES | DAT uptake mod | PostGolgi yeast | PostGolgi ctrl | PLAP activator | Cav32 inh
CCCc1ccc(OCc2ccc(C(=O)N3CCN(c4ccccn4)CC3)o2)c(OC)c1 | 0.66 | 7 | 71* | 1 | -4.9*
COc1ccccc1N1CCN(c2cc(=O)n(Cc3ccc(F)cc3)c(=O)[nH]2)CC1 | -0.76 | 14 | -3 | · | -6.1*
Cc1cccc(NC(=O)C23CCC(C)(C2Br)C3(C)C)c1 (stereo not given) | -8.5* | -3 | 22 | 0.8 | -5.4*
Cc1c(C#N)c(N=CN(C)C)c(C(=O)c2ccc(Br)cc2)n1-c1ccccc1 | 0.65 | 5 | 28 | 1.2 | -0.59
Clc1ccc(-n2c(SCc3nc4ccccc4[nH]3)nnc2-c2ccncc2)cc1 | -0.056 | 5 | 0 | 1.5 | 0.24
CCOC(=O)C1(P(=O)(c2ccc(Cl)cc2)c2ccc(Cl)cc2)CCC1 | -0.92 | -2 | 16 | 1.4 | -6.3*
CCCN1C2=NCCCN2c2ccccc21 | -1.5 | 6 | 38* | 1 | -1.7
O=C1N/C(=N/NC(=O)c2cccc3ccccc23)S/C1=C\c1ccccc1OCc1ccccc1 | 1.2 | -3 | 13 | 1.1 | -5.2*
COC(=O)c1[nH]c2cccc(Cl)c2c1NC(=O)CN(C)C1CCCCC1 | 0.11 | 5 | 3 | 1.5 | -2.3
CSc1nc(NC(C)=O)nc(C)c1Cl | 0.61 | -3 | 2 | 0.9 | 0.45
CC(C)(Oc1ccc(Cl)cc1)C(=O)OCC(=O)Nc1ncc(Cl)cc1Cl | -0.64 | 7 | 2 | 0.9 | -6.9*
O=C(CSCc1ccc(F)cc1)Nc1nc2c(s1)CCCC2 | -0.32 | -8 | 17 | 0.9 | -6.6*
CCn1c(CSc2nc(C)cc(C)n2)nnc1SCC(=O)N1CCCc2ccccc21 | -0.39 | 21 | 8 | 1.4 | 1.9
Cc1onc(-c2ccccc2)c1C(N)=O | -0.7 | 4 | 42* | 0.9 | -0.12
O=c1oc(-c2ccc(Br)o2)nc2ccccc12 | -2 | 7 | 7 | 0.9 | 0.076
Brc1cc(Br)c2nc(-c3ccc(N4CCOCC4)cc3)ccc2c1 | · | 3 | 36* | 1.2 | ·
CCS(=O)(=O)N1CCC(C(=O)c2ccc(Cl)cc2)CC1 | 0.58 | · | · | · | 0.78
O=C1CN(c2nc3ccccc3n3cnnc23)CC(=O)N1CCc1ccccc1 | 0.28 | 3 | 13 | 0.9 | -0.43
CCOC(=O)C[C@H]1c2ccccc2S(=O)(=O)N1Cc1cccc(C(F)(F)F)c1 | -0.29 | · | · | · | -1.7
O=C(NCc1ccco1)C1(c2ccc(Br)cc2)CCCC1 | 0.037 | 0 | 9 | 1 | -2
CCOc1ccc(NC(=O)N2CCC(n3c(=O)[nH]c4ccccc43)CC2)cc1 | 2.8* | 0 | 0 | 1.6 | -0.78
Cc1cc(Br)ccc1NC(=O)CNC(=O)CN1C(=O)NC2(CCCCCC2)C1=O | 1.1 | -3 | 2 | 1.2 | -0.26
COCCNC(=O)c1cc(-c2ccccc2OC)on1 | 0.7 | -3 | 3 | 1 | -1.3
Cc1ccc(CNC(=O)C2CC(c3cccc(F)c3)=NO2)cc1 (stereo not given) | -1.8 | · | · | · | -1.8
CC1CCC(NC(=O)CN2CCC(n3nnc4cc(F)ccc43)CC2)CC1 (stereo not given) | · | -5 | 7 | 1.4 | 0.25
C(=C\c1ccccc1)/CSc1nnc(-c2ccccc2)n1Cc1ccco1 | -1 | -3 | 29 | 1.1 | -5.8*
O=c1cc(N2CCN(Cc3ccccc3)CC2)[nH]c(=O)n1Cc1ccc(F)cc1 | 0.3 | -3 | -3 | 0.9 | -1.4
